Reference: PubChem BioAssay (Tox21)
Values joined by “and” are separate entries in the source; they are usually repeats but may differ in a detail not shown here. Identical values can stand only once. Records with an inconclusive call do not appear. Active and inactive are the calls of the source. Calls come from the whole dose curve; as a rule, active = well fitted inhibition curve with a large enough effect in the repeat runs; inconclusive = weak or mixed curves; inactive = no such curve, though single readings can be large or run the other way.

molecular target: Cytochrome P450 3A4 (Homo sapiens) (UniProt P08684); experiment: Cytochrome P450 Family 3 Subfamily A Member 4 (CYP3A4) small molecule antagonists: luciferase reporter qHTS assay (AID 1671201); conditions: P450-Glo CYP3A4 enzyme, luciferin luminescence, 1 h; series mostly up to 115 µM; activity change, negative = inhibition: at the top concentration; note: nearly all actives have a fitted effect of over 50% in size
How it was run: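 Recombinant human CYP3A4 converts a proluciferin substrate to luciferin over 1 h at room temperature after NADPH regeneration solution is added (compound preincubated 10 min); detection reagent stops reaction, luminescence read 20 min later as relative units.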
% is set by controls: 0 for no effect and ±100 for the full control effect; potency is the fitted concentration of half-maximal effect.

Cytochrome P450 3A4 (Homo sapiens), sequence (P08684 whole entry, looked up): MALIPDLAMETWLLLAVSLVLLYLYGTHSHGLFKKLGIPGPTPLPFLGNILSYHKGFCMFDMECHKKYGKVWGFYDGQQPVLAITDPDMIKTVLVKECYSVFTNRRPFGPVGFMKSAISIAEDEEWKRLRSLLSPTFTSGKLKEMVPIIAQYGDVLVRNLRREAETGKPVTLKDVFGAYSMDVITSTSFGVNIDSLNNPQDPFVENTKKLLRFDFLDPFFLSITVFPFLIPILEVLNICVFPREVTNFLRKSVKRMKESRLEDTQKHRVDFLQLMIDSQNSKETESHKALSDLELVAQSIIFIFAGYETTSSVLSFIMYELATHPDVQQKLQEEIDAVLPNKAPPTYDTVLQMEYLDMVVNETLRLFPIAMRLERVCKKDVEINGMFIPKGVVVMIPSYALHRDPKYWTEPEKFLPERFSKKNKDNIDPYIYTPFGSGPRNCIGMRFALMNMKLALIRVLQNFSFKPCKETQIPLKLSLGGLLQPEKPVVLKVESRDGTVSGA

| Structure (SMILES) | activity change, negative = inhibition | Potency |
| --- | --- | --- |
| O=C1NCC2(CCN(CCc3ccccc3)CC2)O1 | 12% [at 52.9 µM] (inactive) | – |
| CC(C)(C)c1cc(C(C)(C)C)c(O)c(C(C)(C)C)c1 | -20.5% (inactive) | – |
| O=C(O)c1cccc(C(=O)O)c1 | – | inactive |
| O=C(O[C@@H]1Cc2c(O)cc(O)cc2O[C@@H]1c1cc(O)c(O)c(O)c1)c1cc(O)c(O)c(O)c1 | – | 35.7 µM (active) and 48.5 µM (active) |
| CC(=O)OCCOCCOCCOC(C)=O | – | inactive |
| Nc1ccc(O)cc1 | – | 37 µM (active) |
| CCCCCCCCCCCCCC[P+](CCCC)(CCCC)CCCC | -51.8% (inactive) | – |
| CCC(C)(Oc1ccc(C2(c3ccc(OC(C)(CC)C(=O)O)cc3)CCCCC2)cc1)C(=O)O (stereo not given) | 43.8% [at 52.9 µM] (inactive) | – |
| C=CC(=O)OCCCCCCCC | 0.336% (inactive) | – |
| O=C(O)CP(=O)(O)O | 4.3% [at 52.9 µM] (inactive) | – |
| O=C(O)c1cn(-c2ccc(F)cc2)c2cc(N3CCNCC3)c(F)cc2c1=O | – | inactive |
| CC1COC(=O)O1 (stereo not given) | – | inactive |
| Cc1cccc([N+](=O)[O-])c1C(=O)O | 2.49% (inactive) | – |
| CCN1CCCC1CNC(=O)c1cc(S(=O)(=O)CC)c(N)cc1OC (stereo not given) | 3.17% [at 52.9 µM] (inactive) | – |
| N[C@@H]1CONC1=O | -0.091% [at 52.9 µM] (inactive) | – |
| CCn1c2ccccc2c2cc(N)ccc21 | – | 1.77 µM (active) and 5.64 µM (active) and 31.7 µM (active) |
| Oc1c(Cl)cc(Cl)c(Cl)c1Cc1c(O)c(Cl)cc(Cl)c1Cl | -17.9% [at 52.9 µM] (inactive) | – |
| COc1ccc(COC(C)=O)cc1 | – | inactive |

| Structure (SMILES) | activity change, negative = inhibition | Potency |
| --- | --- | --- |
| COc1ccc(Cc2cnc(N)nc2N)cc1OC | 10.6% [at 52.9 µM] (inactive) | – |
| CC[C@@H](N)CO | -3.13% (inactive) | – |
| Cc1cc(OCCOCC[N+](C)(C)Cc2ccccc2)ccc1C(C)(C)CC(C)(C)C | – | inactive |
| CCCC(=O)c1ccccc1 | 0.311% (inactive) | – |
| CC(C)CCOC(=O)c1ccc(N(C)C)cc1 | -21.9% [at 52.9 µM] (inactive) | – |
| Cc1occc(=O)c1OC(=O)C(C)C | 0.723% (inactive) | – |
| Clc1ccc2c(c1)C(N1CCNCC1)=Nc1ccccc1O2 | – | 7.96 µM (active) and 4.9 µM (active) |
| CC(C)CCOCc1ccccc1 | 4.91% (inactive) | – |
| CCN(CC)C(=O)Nc1ccc(OCC(O)CNC(C)(C)C)c(C(C)=O)c1 (stereo not given) | 2.21% [at 52.9 µM] (inactive) | – |
| OCCN1CCNCC1 | – | inactive |
| COC(=O)c1cccc(C(=O)OC)c1 | – | inactive |
| Cc1cccc2n[nH]nc12 | – | inactive |
| CC(=O)CC(=O)Nc1ccc2[nH]c(=O)[nH]c2c1 | -2.75% (inactive) | – |
| Nc1cc(S(=O)(=O)O)cc2cc(S(=O)(=O)O)cc(O)c12 | – | inactive |
| CCCCCCCCCCCC[N+](C)(C)C | – | inactive |
| NCCCCCC(=O)O | 1.83% [at 52.9 µM] (inactive) | – |
| O=C1OC2(c3ccc(O)cc3Oc3cc(O)ccc32)c2ccccc21 | – | inactive |
